Screens: PubChem BioAssay, National Center for Advancing Translational Sciences (NCATS)
A selection: hits, their analogues and other compounds. The true share with any hit is near 5.2%.
Tau fluor cs – Counterscreen qHTS for Inhibitors of Tau Fibril Formation, Fluorescence Polarization. tau K18 P301L Alexa594 fluorescence, heparin fibrillization. Potency, µM (series often up to 57.7 µM). 280,000 compounds, 0.93% hits. AID 1463, 2008; further: nearly all actives have a fitted effect of over 55% in size
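Human tau K18 P301L (15 uM unlabeled, 0.24 uM Alexa 594-labeled) in 100 mM sodium acetate pH 7 with 20 uM heparin, 6 hr at 37 C. ThT 30 uM added, 1 hr ambient; Alexa 594 FP and total fluorescence read at 555/632 nm.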
Sfp inh – qHTS Assay for Inhibitors of Bacillus subtilis Sfp phosphopantetheinyl transferase (PPTase). 4'-phosphopantetheinyl transferase ffp (Bacillus subtilis), Q9F4F7. Biochemical Sfp PPTase activity, qHTS. Potency, µM, most hits filed as inhibitors. 310,000 compounds, 3.5% hits;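 further: the enzyme is Sfp with the accession as filed and its product quenches rhodamine fluorescence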
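Reaction rates are the 30-min fluorescence difference (ex 525, em 598 nm) in wells containing 15 nM Sfp, 5 uM rhodamine-CoA and 12.5 uM BHQ-2-YbbR at pH 7.6 with 10 mM MgCl2.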
Tau FP inhib – qHTS for Inhibitors of Tau Fibril Formation, Fluorescence Polarization | K18 P301L tau heparin fibrillization, Alexa594 FP, 6 h | Potency, µM (titrated, usually from 57.7 µM), actives largely listed as inhibitors | AID 1468, 2008 | Microtubule-associated protein tau (Homo sapiens), P10636 | 280,000 compounds, 0.39% hits; further: nearly all actives have a fitted effect of over 55% in size
Target sequence (P10636 561-689 P618L limits assumed): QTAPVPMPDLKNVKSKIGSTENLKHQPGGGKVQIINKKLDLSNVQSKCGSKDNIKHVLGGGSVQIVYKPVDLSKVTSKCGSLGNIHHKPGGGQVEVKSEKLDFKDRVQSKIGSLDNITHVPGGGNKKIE
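Heparin (20 uM) drove fibril formation of recombinant tau K18 P301L, 15 uM unlabeled with 0.24 uM Alexa 594 label, for 6 hr at 37 C in 100 mM sodium acetate pH 7. Fluorescence polarization (555/632 nm) read 1 hr after 30 uM ThT.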
FBPA coupling cs – qHTS Assay for Inhibitors of Fructose-1,6-bisphosphate Aldolase from Giardia Lamblia: Coupling assay counterscreen | coupling enzyme system counterscreen, AmpLite Red fluorescence | 290,000 compounds, 0.67% hits | activity change, negative = inhibition, % at 58.2 µM, hits read low; in the data active means activity change below about -30%
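Counterscreen of the coupled detection system alone, without aldolase: glyceraldehyde-3-phosphate coupling enzymes plus AmpLite Red readout. Compounds at 57.5 uM final, 10 min RT preincubation, 20 min RT reaction, fluorescence 525/598 nm.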
Tau fibril ThT – qHTS for Inhibitors of Tau Fibril Formation, Thioflavin T Binding. Potency, µM (titrated, usually from 57.4 µM), hits mostly inhibitors. Microtubule-associated protein tau (Homo sapiens), P10636. recombinant tau K18 P301L (four-repeat tau fragment), heparin-induced fibrillization, ThT fluorescence. 270,000 compounds, 2.1% hits. AID 1460, 2008; further: nearly all actives have a fitted effect of over 55% in size
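Heparin-induced (20 uM) aggregation of recombinant human K18 P301L tau, 15 uM unlabeled with 0.24 uM labeled, pH 7 acetate buffer, 6 hr at 37 C with compound. Fibrils quantified by 30 uM ThT fluorescence after 1 hr ambient incubation.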
Hits are given with their value; ! = not confirmed by another sample; [ ] = dose if it differs, or a comment. Unless noted, the call rests on the fitted dose curve; in most records, active means well fitted curve in the direction sought with a large enough effect; inconclusive means small, poorly fitted or top-dose-only effect, or another doubt; inactive means no such curve, though single readings can be large; an effect the other way counts as inactive or inconclusive.

`Cc1noc(C)c1-c1ccc2ncnc(N(C)Cc3ccco3)c2c1` gave Tau fluor cs inactive, Sfp inh inactive, Tau FP inhib inactive, FBPA coupling cs inactive and Tau fibril ThT inactive.
`COc1cccc(-c2ccc3c(N)c(C(=O)Nc4ccccc4C)sc3n2)c1` gave Tau fluor cs 8.9µM[quencher], Tau FP inhib inactive and Tau fibril ThT inconclusive.
Screening COc1ccc(N2C(=O)CC(Nc3ccc(C)cc3)C2=O)cc1 (stereo not given) returned Tau fluor cs inactive, Sfp inh inactive, Tau FP inhib inactive, FBPA coupling cs inactive and Tau fibril ThT inactive.
For Clc1ccc(Nc2ncnc3c2cnn3-c2ccccc2)cc1 the results were Tau fluor cs inconclusive, Sfp inh inconclusive, Tau FP inhib inconclusive, FBPA coupling cs inactive and Tau fibril ThT inconclusive.
O=C(CSc1nc2ccccc2[nH]1)Nc1ccc2c(c1)OCCO2 was read as Tau fluor cs inactive, Sfp inh inactive, Tau FP inhib inactive, FBPA coupling cs inactive and Tau fibril ThT inconclusive.
Screening O=C(NCc1ccc(Cl)cc1)c1ccc(NC(=O)N2CC3CCCN3c3ccccc32)cc1 (stereo not given) returned Tau fluor cs inconclusive, Tau FP inhib inactive and Tau fibril ThT inactive.
N#CCCn1c(=O)cnc2cnc(Nc3ccccc3)nc21 was read as Sfp inh inactive and FBPA coupling cs inactive.
Screening CCOc1ccc2[nH]c(=O)c(CN(Cc3ccco3)C(=O)c3ccc(Br)cc3)cc2c1 returned Tau fluor cs inactive, Sfp inh 40µM, Tau FP inhib inactive, FBPA coupling cs inactive and Tau fibril ThT inconclusive.
Screening Cc1cccc(NC(=O)c2sc3nc(N)c(C#N)cc3c2N)c1 returned Tau fluor cs inconclusive, Sfp inh inactive, Tau FP inhib inconclusive, FBPA coupling cs inactive and Tau fibril ThT inconclusive.
O=C1c2ccccc2C(=O)C12OC2c1ccc(Cl)cc1Cl (stereo not given) was read as Tau fluor cs inconclusive, Sfp inh inactive, Tau FP inhib inconclusive, FBPA coupling cs inactive and Tau fibril ThT 10µM.
For CCc1ccc(-n2nc3cc(C)c(NC(=O)c4cc(Cl)ccc4OC)cc3n2)cc1 the results were Tau fluor cs inactive, Tau FP inhib inactive and Tau fibril ThT inactive.
O=C(Nc1cccc(C(F)(F)F)c1)c1cccnc1N1CCN(c2ccccc2)CC1 was read as Tau fluor cs inconclusive, Sfp inh 22µM, Tau FP inhib inactive, FBPA coupling cs inactive and Tau fibril ThT inactive.
COC/C=C/C1=CC2=CC(=O)C(C)(OC(=O)c3cnc4ccccc4n3)C(=O)C2=CN1CCOC (stereo not given) was read as Tau fluor cs inactive[11.6 µM], Sfp inh inactive, Tau FP inhib inactive[11.6 µM], FBPA coupling cs inactive and Tau fibril ThT inactive[11.5 µM].
`O=C(N/N=C\c1ccc([N+](=O)[O-])s1)c1cncc(Br)c1` gave Tau fluor cs inconclusive, Sfp inh inactive, Tau FP inhib inactive, FBPA coupling cs inactive and Tau fibril ThT 14µM.
For COc1ccc(N2C(=O)[C@@H]3[C@H](C2=O)[C@H](C(=O)c2ccc(OC(C)=O)cc2)N2N=CC=C[C@@H]32)cc1 the results were Tau fluor cs inactive, Sfp inh inactive, Tau FP inhib inactive, FBPA coupling cs inactive and Tau fibril ThT inconclusive.
O=C(Nc1nc2c(F)cc(F)cc2s1)c1ccc(S(=O)(=O)N2CCc3ccccc32)cc1 was read as Tau fluor cs inactive, Tau FP inhib 14µM and Tau fibril ThT inactive.
Screening COc1ccc(CCNC(=O)CCc2cn(Cc3ccc(C)cc3)c3ccccc23)c(OC)c1OC returned Tau fluor cs inactive, Tau FP inhib inconclusive and Tau fibril ThT inactive.
CCOC(=O)/C=C1\NC(=O)CS1 was read as Tau fluor cs inactive, Sfp inh inactive, Tau FP inhib inactive, FBPA coupling cs inactive and Tau fibril ThT inactive.
For COc1cc(O)cc2cc3c(c(O)c12)C(=O)CC(C)(O)O3 (stereo not given) the results were Tau fluor cs inconclusive, Sfp inh inactive, Tau FP inhib inactive, FBPA coupling cs -43 and Tau fibril ThT 25µM.
`CC(=O)Oc1ccc(N2C(=O)C3C4C=CC(C5CC45)C3C2=O)cc1[N+](=O)[O-]` (stereo not given) gave Tau fluor cs inactive, Sfp inh 56µM, Tau FP inhib inactive, FBPA coupling cs inactive and Tau fibril ThT inconclusive.
Screening COc1ccc(OC)c(CNC(=O)Cn2nc(C)c3nn(-c4ccc(Cl)cc4)c(C)c3c2=O)c1 returned Tau fluor cs inactive, Tau FP inhib inactive and Tau fibril ThT inconclusive.
For CCOC(=O)C1=C(O)/C(=C\c2ccc(CNS(=O)(=O)c3ccc(Br)cc3)o2)N=C1C the results were Tau fluor cs inactive, Sfp inh inconclusive, Tau FP inhib inactive, FBPA coupling cs inactive and Tau fibril ThT inconclusive.
`CC(=O)c1ccccc1OC(=O)c1ccc([N+](=O)[O-])o1` gave Tau fluor cs inactive, Sfp inh inactive, Tau FP inhib inconclusive, FBPA coupling cs inactive and Tau fibril ThT 7.94µM.
Clc1ccc(-n2cnnn2)cc1 was read as Tau fluor cs inactive, Sfp inh inactive, Tau FP inhib inactive, FBPA coupling cs inactive and Tau fibril ThT inactive.
Screening COC(=O)[C@@H](NC(=O)Nc1ccc(S(N)(=O)=O)cc1)C(C)C returned Tau fluor cs inactive, Sfp inh inactive, Tau FP inhib inactive, FBPA coupling cs inactive and Tau fibril ThT inactive.
For CN1CCc2cccc3c2[C@H]1Cc1ccc(O)c(O)c1-3 the results were Tau fluor cs 22µM[quencher], Sfp inh 40µM, Tau FP inhib 20µM!, FBPA coupling cs inactive and Tau fibril ThT 18µM.
`COCCOCC(O)CN1CCN(c2ccc(C)cc2)CC1` (stereo not given) gave Tau fluor cs inactive, Sfp inh 79µM, Tau FP inhib inactive, FBPA coupling cs inactive and Tau fibril ThT inactive.
For COC(=O)/C=C1\SC(=Nc2ccc(OC)cc2)NC1=O the results were Tau fluor cs inactive, Sfp inh inactive, Tau FP inhib inactive, FBPA coupling cs inactive and Tau fibril ThT inconclusive.
Screening COc1ccc(C=C2C(=O)c3ccccc3C2=O)cc1O returned Tau fluor cs inactive, Sfp inh inactive, Tau FP inhib inactive, FBPA coupling cs inactive and Tau fibril ThT 8.9µM.
`Cc1cccc(N2CCN(S(=O)(=O)c3cc(C(=O)Nc4ccc(Oc5ccccc5)cc4)ccc3F)CC2)c1C` gave Tau fluor cs inactive, Tau FP inhib 28.2µM and Tau fibril ThT inactive.
Screening CCCn1c(=O)c(C(=O)Nc2ccccc2C)c(O)c2ccccc21 returned Sfp inh 35µM and FBPA coupling cs inactive.
For COCCNC(=O)Cn1cc(/C=N/NC(=O)c2ccc(Oc3ccc(O)cc3)cc2)c2ccccc21 the results were Tau fluor cs 18µM[quencher], Sfp inh inactive, Tau FP inhib inactive, FBPA coupling cs inactive and Tau fibril ThT inconclusive.
For Cc1ccc(-n2nc(C(=O)N(C)Cc3ccccc3)c3c4ccccc4n(C)c3c2=O)cc1 the results were Tau fluor cs inactive, Tau FP inhib inactive and Tau fibril ThT inactive.
